Source: PubChem BioAssay AID1159580 (chemical genetic matrix, 2015)
Values joined by “and” are separate entries in the source; they are usually repeats but may differ in a detail not shown here. Equal entries are not always repeated. The campaign covered roughly 5,500 compounds. About 2,000 (36%) were called active. Inconclusive results (about 18%) are left out. Cut-off read from the data, not from the text of the source: active = normalized growth mostly below about 0.91 (no sharp cut-off); inconclusive = no clear call, values can overlap the other calls; inactive = mostly above about 0.92. This is one part of the list.

Assay: chemical genetic growth profiling, strain panel (AID 1159580);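 note: tested at 20 µM; growth read once vehicle control cultures reached saturation at 30 °C; 1 = growth at the plate median or of vehicle wells; lower values mean less growth of the strain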
Settings: growth OD

Measured: normalized growth

NCCc1c[nH]c2ccccc12
inactive: S. cerevisiae deletion strains, locus YJR075W, strain HOC1, active compounds read low 1.01 and 0.992 | S. cerevisiae deletion strains, locus YKL009W, strain mrt4, active compounds read low 0.991 | S. cerevisiae deletion strains, locus YKL068W, active compounds read low 0.987 | S. cerevisiae deletion strains, locus YKL085W, strain MDH1 (second series), active compounds read low 0.996 | S. cerevisiae deletion strains, locus YKL085W, strain MDH1, active compounds read low 0.996 | S. cerevisiae deletion strains, locus YKL160W, strain elf1, active compounds read low 0.968 | S. cerevisiae deletion strains, locus YKL190W, strain CNB1, active compounds read low 0.996 | S. cerevisiae deletion strains, locus YKR001C, strain vps1, active compounds read low 0.987 | S. cerevisiae deletion strains, locus YKR026C, strain gcn3, active compounds read low 0.958 | S. cerevisiae deletion strains, locus YKR091W, strain srl3, active compounds read low 0.976 | S. cerevisiae deletion strains, locus YLL001W, strain dnm1, active compounds read low 0.958 | S. cerevisiae deletion strains, locus YLL026W, active compounds read low 0.941 | S. cerevisiae deletion strains, locus YLL041C, strain sdh2, active compounds read low 0.965 | S. cerevisiae deletion strains, locus YLR027C, strain aat2, active compounds read low 0.974 | S. cerevisiae deletion strains, locus YLR039C, strain RIC1, active compounds read low 0.988 | S. cerevisiae deletion strains, locus YLR058C, strain SHM2, active compounds read low 0.975 | S. cerevisiae deletion strains, locus YLR102C, strain apc9, active compounds read low 0.996 | S. cerevisiae deletion strains, locus YLR113W, strain HOG1, active compounds read low 0.999 | S. cerevisiae deletion strains, locus YLR221C, strain rsa3, active compounds read low 0.998 | S. cerevisiae deletion strains, locus YLR258W, strain gsy2, active compounds read low 0.965 | S. cerevisiae deletion strains, locus YLR262C, strain YPT6 (second series), active compounds read low 0.956 | S. cerevisiae deletion strains, locus YLR262C, strain YPT6, active compounds read low 0.934 | S. cerevisiae deletion strains, locus YLR268W, strain sec22, active compounds read low 1.06 | S. cerevisiae deletion strains, locus YLR320W, strain mms22, active compounds read low 0.985 | S. cerevisiae deletion strains, locus YLR330W, strain CHS5, active compounds read low 0.973 | S. cerevisiae deletion strains, locus YLR342W, strain FKS1 (second series), active compounds read low 0.986 | S. cerevisiae deletion strains, locus YLR342W, strain FKS1, active compounds read low 0.972 | S. cerevisiae deletion strains, locus YLR357W, strain rsc2, active compounds read low 0.987 | S. cerevisiae deletion strains, locus YLR370C, strain arc18, active compounds read low 0.94 | S. cerevisiae deletion strains, locus YLR371W, strain rom2, active compounds read low 0.982 | S. cerevisiae deletion strains, locus YLR384C, strain iki3, active compounds read low 0.949 | S. cerevisiae deletion strains, locus YLR418C, strain cdc73, active compounds read low 0.99 | S. cerevisiae deletion strains, locus YML016C, strain PPZ1, active compounds read low 0.99 | S. cerevisiae deletion strains, locus YML032C, strain rad52, active compounds read low 1.01 | S. cerevisiae deletion strains, locus YML120C, strain ndi1, active compounds read low 0.962 | S. cerevisiae deletion strains, locus YML124C, strain tub3, active compounds read low 0.988 | S. cerevisiae deletion strains, locus YMR058W, strain fet3, active compounds read low 0.96 | S. cerevisiae deletion strains, locus YMR078C, strain ctf18, active compounds read low 0.986 | S. cerevisiae deletion strains, locus YMR125W, strain sto1, active compounds read low 0.96 | S. cerevisiae deletion strains, locus YMR129W, active compounds read low 0.973 | S. cerevisiae deletion strains, locus YMR205C, strain PFK2, active compounds read low 0.975 | S. cerevisiae deletion strains, locus YMR223W, strain ubp8, active compounds read low 0.955 | S. cerevisiae deletion strains, locus YMR231W, strain pep5, active compounds read low 0.97 | S. cerevisiae deletion strains, locus YMR263W, strain SAP30, active compounds read low 0.995 | S. cerevisiae deletion strains, locus YMR307W, strain GAS1, active compounds read low 0.987 | S. cerevisiae deletion strains, locus YNL067W, strain RPL9B, active compounds read low 1.03 | S. cerevisiae deletion strains, locus YNL071W, strain lat1, active compounds read low 0.973 | S. cerevisiae deletion strains, locus YNL128W, strain TEP1, active compounds read low 0.976 | S. cerevisiae deletion strains, locus YNL153C, strain GIM3, active compounds read low 1.02 | S. cerevisiae deletion strains, locus YNL175C, strain NOP13, active compounds read low 1 | S. cerevisiae deletion strains, locus YNL183C, strain NPR1, active compounds read low 0.97 | S. cerevisiae deletion strains, locus YNL197C, strain WHI3, active compounds read low 0.989 | S. cerevisiae deletion strains, locus YNL209W, strain ssb2, active compounds read low 0.96 | S. cerevisiae deletion strains, locus YNL224C, strain SQS1, active compounds read low 1 | S. cerevisiae deletion strains, locus YNL233W, strain BNI4, active compounds read low 1.01 | S. cerevisiae deletion strains, locus YNL248C, strain rpa49, active compounds read low 0.986 | S. cerevisiae deletion strains, locus YNL250W, strain rad50, active compounds read low 0.974 | S. cerevisiae deletion strains, locus YNL271C, strain bni1, active compounds read low 0.994 | S. cerevisiae deletion strains, locus YNL298W, strain CLA4, active compounds read low 0.995 | S. cerevisiae deletion strains, locus YNL307C, strain MCK1, active compounds read low 0.984 | S. cerevisiae deletion strains, locus YNL322C, strain KRE1 (second series), active compounds read low 0.943 | S. cerevisiae deletion strains, locus YNL322C, strain KRE1, active compounds read low 0.988 | S. cerevisiae deletion strains, locus YNR049C, strain mso1, active compounds read low 0.959 | S. cerevisiae deletion strains, locus YNR052C, strain pop2, active compounds read low 0.985 | S. cerevisiae deletion strains, locus YOL006C, strain TOP1, active compounds read low 1.05 | S. cerevisiae deletion strains, locus YOL012C, strain htz1 1.16 | S. cerevisiae deletion strains, locus YOL147C, strain pex11, active compounds read low 0.988 | S. cerevisiae deletion strains, locus YOR001W, strain rrp6, active compounds read low 0.971 | S. cerevisiae deletion strains, locus YOR061W, strain CKA2, active compounds read low 0.97 | S. cerevisiae deletion strains, locus YOR069W, strain VPS5, active compounds read low 0.992 | S. cerevisiae deletion strains, locus YOR070C, strain gyp1, active compounds read low 0.982 | S. cerevisiae deletion strains, locus YOR080W, strain dia2, active compounds read low 0.959 | S. cerevisiae deletion strains, locus YOR083W, strain WHI5 (second series), active compounds read low 0.966 | S. cerevisiae deletion strains, locus YOR083W, strain WHI5, active compounds read low 0.982 | S. cerevisiae deletion strains, locus YOR106W, strain vam3, active compounds read low 0.942 | S. cerevisiae deletion strains, locus YOR136W, strain idh2, active compounds read low 0.978 | S. cerevisiae deletion strains, locus YOR144C, strain elg1, active compounds read low 0.999 | S. cerevisiae deletion strains, locus YOR184W, strain ser1, active compounds read low 1 | S. cerevisiae deletion strains, locus YOR231W, strain MKK1, active compounds read low 0.979 | S. cerevisiae deletion strains, locus YOR265W, strain rbl2, active compounds read low 0.954 | S. cerevisiae deletion strains, locus YOR270C, strain vph1, active compounds read low 0.892 | S. cerevisiae deletion strains, locus YOR290C, strain snf2, active compounds read low 0.959 | S. cerevisiae deletion strains, locus YOR316C, strain cot1, active compounds read low 0.995 | S. cerevisiae deletion strains, locus YPL051W, strain arl3, active compounds read low 0.973 | S. cerevisiae deletion strains, locus YPL055C, strain LGE1, active compounds read low 0.99 | S. cerevisiae deletion strains, locus YPL078C, strain atp4, active compounds read low 0.943 | S. cerevisiae deletion strains, locus YPL106C, strain sse1, active compounds read low 0.916 | S. cerevisiae deletion strains, locus YPL240C, strain hsp82, active compounds read low 0.962 | S. cerevisiae deletion strains, locus YPL241C, strain CIN2, active compounds read low 0.99 and 0.999 | S. cerevisiae deletion strains, locus YPL256C, strain CLN2, active compounds read low 0.951 | S. cerevisiae deletion strains, locus YPR119W, strain clb2, active compounds read low 0.992 | S. cerevisiae deletion strains, locus YPR141C, strain kar3, active compounds read low 0.983 | S. cerevisiae deletion strains, locus YPR163C, strain tif3, active compounds read low 0.986 | S. cerevisiae deletion strains, locus YPR167C, strain met16, active compounds read low 0.994 | S. cerevisiae deletion strains, strain wtn01, active compounds read low 1.02 | S. cerevisiae strains, strain wild type, active compounds read low 0.987
